Laboratory results taken from PubChem BioAssay (Tox21).
Results filed as inconclusive are left out. Activity calls are given as the source filed them. Unless noted, calls follow the shape of the full dose curve.

How the values were obtained:
[1] = Nuclear factor erythroid 2-related factor 2/antioxidant responsive element (Nrf2/ARE) small molecule agonists: qHTS cell viability counter screen in human keratinocytes (AID 1919968; active = well fitted curve in the direction sought with a large enough effect in the repeat runs; an effect the other way counts as inactive or inconclusive; also: nearly all actives have a fitted effect of over 55% in size; also: potency is read from the fitted curve at half-maximal effect)
Procedure, shortened: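 Viability counter-screen: KeratinoSens reporter cells, DMSO-delivered compounds, 23 h at 37 C, CellTiter-Fluor fluorescence.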

[2] = Nuclear factor erythroid 2-related factor 2/antioxidant responsive element (Nrf2/ARE) small molecule agonists: luciferase reporter gene qHTS assay in human keratinocytes (AID 1919969); also: nearly all actives have a fitted effect of over 35% in size
[3] = biological target: KiSS-1 receptor (Homo sapiens) (UniProt Q969F8); experiment: Human kisspeptin (KISS1R) small molecule agonists, calcium flux assay in KISS1R-HEK293 cells (AID 1920064; active = well fitted curve in the direction sought with a large enough effect in the repeat runs; an effect the other way counts as inactive or inconclusive)
Chain of KiSS-1 receptor (Homo sapiens) (Q969F8 whole entry, looked up): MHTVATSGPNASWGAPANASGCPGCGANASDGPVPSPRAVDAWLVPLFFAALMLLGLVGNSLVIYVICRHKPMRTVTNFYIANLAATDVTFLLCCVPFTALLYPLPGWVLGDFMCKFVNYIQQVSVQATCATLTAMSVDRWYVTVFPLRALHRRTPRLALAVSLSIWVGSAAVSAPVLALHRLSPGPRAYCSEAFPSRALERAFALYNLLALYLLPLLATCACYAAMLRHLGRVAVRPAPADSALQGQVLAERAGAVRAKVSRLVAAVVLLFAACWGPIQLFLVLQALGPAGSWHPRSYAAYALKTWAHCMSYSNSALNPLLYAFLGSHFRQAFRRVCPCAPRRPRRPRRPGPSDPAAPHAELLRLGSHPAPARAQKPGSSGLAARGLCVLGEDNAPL
Procedure, shortened: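 Intracellular calcium mobilization in KISS1R-HEK293 cells was recorded by fluorescence (Ex/Em 480/540) for 3 min following compound addition to cells pre-loaded 1 h with calcium dye.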

[4] = G protein-coupled receptor (GPCR) small molecule agonists, calcium flux assay: HEK293 wild type cell line counter screen (AID 1920065)
Procedure, shortened: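 In this agonist-mode screen, ATP is the positive control and DMSO the vehicle. Cells grow 18 h before a 1 h dye incubation at 37 C; signal is taken at Ex/Em 480/540 over 3 min.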

[5] = p53 small molecule agonists, cell-based qHTS assay with rat liver microsomes (AID 1963578)
Procedure, shortened: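 Fluorescence from a beta-lactamase reporter under a p53 response element was measured after cells had been incubated 16 h at 37 C with test compound and rat liver microsomes plus NADPH (0.5 mg/mL final each).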

[6] = p53 small molecule agonists, cell-based qHTS assay with human liver microsomes: qHTS cell viability counter screen (AID 1963579); also: nearly all actives have a fitted effect of over 45% in size
Procedure, shortened: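 Seed p53RE-bla cells at 4,000 per well; incubate 5 h at 37 C; add compound, human liver microsomes and NADPH; incubate 16 h at 37 C; add CellTiter-Glo; after 30 min at room temperature, read luminescence.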

[7] = p53 small molecule agonists, cell-based qHTS assay with rat liver microsomes: qHTS cell viability counter screen (AID 1963580); also: nearly all actives have a fitted effect of over 45% in size
Procedure, shortened: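 Intracellular ATP, by CellTiter-Glo luminescence, defines viability. HCT-116 p53RE-bla cells, 4,000 per well, were compound-treated in the presence of rat liver microsomes and NADPH for 16 h at 37 C.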

[8] = p53 small molecule agonists, cell-based qHTS assay: qHTS cell viability counter screen (AID 1963581); also: nearly all actives have a fitted effect of over 45% in size
Procedure, shortened: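 Compounds are pinned onto HCT-116 p53RE-bla cells and left 16 h at 37 C. Following the reporter FRET read, ATP is quantified by CellTiter-Glo luminescence after 30 min at room temperature.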

[9] = biological target: 5-hydroxytryptamine receptor 2A (Homo sapiens) (UniProt P28223); experiment: 5-hydroxytryptamine receptor 2A (HTR2A) small molecule antagonists, cell-based qHTS assay (AID 1963586); also: nearly all actives have a fitted effect of over 45% in size
Chain of 5-hydroxytryptamine receptor 2A (Homo sapiens) (P28223 whole entry, looked up): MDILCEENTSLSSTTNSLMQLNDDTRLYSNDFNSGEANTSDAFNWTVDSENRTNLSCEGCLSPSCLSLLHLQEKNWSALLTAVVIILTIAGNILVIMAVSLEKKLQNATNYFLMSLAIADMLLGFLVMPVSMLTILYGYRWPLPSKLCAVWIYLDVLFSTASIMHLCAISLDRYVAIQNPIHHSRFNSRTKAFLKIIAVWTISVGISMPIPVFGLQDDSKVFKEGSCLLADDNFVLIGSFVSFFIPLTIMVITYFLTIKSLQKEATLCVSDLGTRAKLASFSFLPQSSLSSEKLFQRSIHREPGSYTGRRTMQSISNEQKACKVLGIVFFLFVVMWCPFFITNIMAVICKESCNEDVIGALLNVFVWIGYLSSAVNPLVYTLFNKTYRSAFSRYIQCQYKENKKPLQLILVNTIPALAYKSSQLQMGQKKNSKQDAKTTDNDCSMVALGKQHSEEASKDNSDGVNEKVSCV
Procedure, shortened: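 Antagonist-mode intracellular calcium assay: DOI (4 nM) added after 5 min compound pre-incubation at room temperature to dye-loaded HTR2A-CHO cells. Fluorescence followed for 3 min, sampled every second.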

[10] = biological target: 5-hydroxytryptamine receptor 2A (Homo sapiens) (UniProt P28223); experiment: 5-hydroxytryptamine receptor 2A (HTR2A) small molecule agonists, cell-based qHTS assay (AID 1963587); also: nearly all actives have a fitted effect of over 30% in size; also: potency is read from the fitted curve at half-maximal effect
Procedure, shortened: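 Kinetic calcium-flux fluorescence (2 min, 1 sec intervals) after compound addition in agonist mode. HTR2A-CHO cells were cultured 18 h, then dye-loaded 1 h at 37 C.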

[11] = biological target: Muscarinic acetylcholine receptor M1 (Homo sapiens) (UniProt P11229); experiment: Cholinergic receptor muscarinic 1 (CHRM1) small molecule antagonists, cell-based qHTS assay (AID 1963588); also: nearly all actives have a fitted effect of over 40% in size; also: potency is read from the fitted curve at half-maximal effect
Chain of Muscarinic acetylcholine receptor M1 (Homo sapiens) (P11229 whole entry, looked up): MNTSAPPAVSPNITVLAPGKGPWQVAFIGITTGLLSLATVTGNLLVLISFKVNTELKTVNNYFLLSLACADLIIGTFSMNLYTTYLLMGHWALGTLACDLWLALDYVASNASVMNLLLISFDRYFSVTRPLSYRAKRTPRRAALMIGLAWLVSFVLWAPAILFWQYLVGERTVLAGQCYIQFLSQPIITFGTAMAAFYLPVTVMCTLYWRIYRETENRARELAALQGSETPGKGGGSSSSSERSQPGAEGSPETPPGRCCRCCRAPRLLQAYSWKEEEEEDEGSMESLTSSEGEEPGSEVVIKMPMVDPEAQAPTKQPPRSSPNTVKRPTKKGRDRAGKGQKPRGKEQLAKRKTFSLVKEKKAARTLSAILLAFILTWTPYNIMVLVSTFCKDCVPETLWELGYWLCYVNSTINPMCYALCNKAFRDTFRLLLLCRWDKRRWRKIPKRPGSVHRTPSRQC
Procedure, shortened: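 CHRM1-CHO calcium-flux assay, antagonist mode. Cells were seeded 18 h, dye-loaded 1 h at 37 C and given compound for 5 min at RT, then acetylcholine was added at 50nM. FDSS fluorescence was read 3 min; 15 concentrations, three runs.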

[12] = biological target: Muscarinic acetylcholine receptor M1 (Homo sapiens) (UniProt P11229); experiment: Cholinergic receptor muscarinic 1 (CHRM1) small molecule agonists, cell-based qHTS assay (AID 1963589); also: nearly all actives have a fitted effect of over 35% in size
Procedure, shortened: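 Stable CHRM1-CHO cells (human receptor) were incubated 18 h, dye-loaded for 1 h at 37 C and exposed to test compounds for agonist activity, with calcium-dependent fluorescence followed kinetically.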

[13] = biological target: D(2) dopamine receptor (Homo sapiens) (UniProt P14416); experiment: Dopamine D2 receptor (DRD2) small molecule agonists, cell-based qHTS assay (AID 1963594); also: nearly all actives have a fitted effect of over 35% in size
Chain of D(2) dopamine receptor (Homo sapiens) (P14416 whole entry, looked up): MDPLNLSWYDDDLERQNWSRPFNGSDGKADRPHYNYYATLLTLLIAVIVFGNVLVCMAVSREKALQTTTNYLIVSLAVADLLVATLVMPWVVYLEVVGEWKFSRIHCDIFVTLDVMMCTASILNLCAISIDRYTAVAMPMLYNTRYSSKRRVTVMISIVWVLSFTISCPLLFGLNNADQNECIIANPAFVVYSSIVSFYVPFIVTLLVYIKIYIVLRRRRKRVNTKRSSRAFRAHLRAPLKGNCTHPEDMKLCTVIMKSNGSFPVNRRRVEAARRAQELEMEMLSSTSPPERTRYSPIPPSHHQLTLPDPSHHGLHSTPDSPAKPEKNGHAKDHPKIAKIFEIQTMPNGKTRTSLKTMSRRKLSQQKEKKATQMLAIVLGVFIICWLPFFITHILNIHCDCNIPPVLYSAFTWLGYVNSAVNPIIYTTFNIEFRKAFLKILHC
Procedure, shortened: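 cAMP accumulation in DRD2-HEK293 cells measured by HTRF after 1 h detection; compounds added 10 min before NKH477 (200nM […]) forskolin-analogue stimulation, 30 min at room temperature, with Ro20-1724 present at 0.1 mM final.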

[14] = biological target: D(2) dopamine receptor (Homo sapiens) (UniProt P14416); experiment: Dopamine D2 receptor (DRD2) small molecule antagonists, cell-based qHTS assay (AID 1963595; active = well fitted inhibition curve with a large enough effect in the signal ratio in the repeat runs, with a control signal flat; the % refers to the signal ratio)
Procedure, shortened: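 HEK293 cells stably expressing DRD2 were preincubated with 0.1 mM Ro20-1724, then with compound for 10 min at room temperature. Cells were stimulated with 200 nM NKH477 plus 12 nM quinpirole for 30 min, and cAMP was read by HTRF.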

[15] = biological target: Beta-2 adrenergic receptor (Homo sapiens) (UniProt P07550); experiment: Adrenergic beta2 receptor (ADRB2) small molecule antagonists, cell-based qHTS assay (AID 1963592); also: series mostly up to about 92 µM; nearly all actives have a fitted effect of over 50% in size
Chain of Beta-2 adrenergic receptor (Homo sapiens) (P07550 whole entry, looked up): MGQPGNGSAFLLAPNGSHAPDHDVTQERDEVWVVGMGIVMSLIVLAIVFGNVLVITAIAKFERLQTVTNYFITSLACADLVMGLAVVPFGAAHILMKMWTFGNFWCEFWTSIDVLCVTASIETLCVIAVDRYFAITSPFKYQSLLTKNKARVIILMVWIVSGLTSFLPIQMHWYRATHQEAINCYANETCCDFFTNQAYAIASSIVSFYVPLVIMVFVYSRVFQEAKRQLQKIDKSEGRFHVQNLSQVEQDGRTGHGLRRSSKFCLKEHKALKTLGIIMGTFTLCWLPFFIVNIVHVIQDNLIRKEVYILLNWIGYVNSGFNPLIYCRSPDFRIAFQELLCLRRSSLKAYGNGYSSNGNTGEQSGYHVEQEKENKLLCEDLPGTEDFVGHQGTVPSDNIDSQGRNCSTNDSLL
Procedure, shortened: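 Cells (CHO, stable ADRB2 overexpression) incubated 18-20hr at 37C; compounds added from DMSO; agonist mix (1nM isoproterenol, 100uM IBMX, 25uM Ro-20-1724) added; 0.5hr RT; d2-cAMP and anti-cAMP-cryptate added; 1hr RT; 665/615 nm read.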

[16] = biological target: Beta-2 adrenergic receptor (Homo sapiens) (UniProt P07550); experiment: Adrenergic beta2 receptor (ADRB2) small molecule agonists, cell-based qHTS assay (AID 1963593);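 also: CHO cells stably overexpressing human ADRB2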
Procedure, shortened: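 CHO cells stably over-expressing ADRB2 were plated overnight at 37C, then dosed with compounds plus a stimulation mix containing 100uM IBMX and 25uM Ro-20-1724 for 0.5hr at room temperature. cAMP was measured by HTRF competition, 1hr.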

[17] = cAMP Responsive Elements (CRE) small molecule antagonists, cell-based qHTS assay (AID 1963591; active = well fitted inhibition curve with a large enough effect in the signal ratio in the repeat runs, not every such curve was filed as active; the % refers to the signal ratio)
Procedure, shortened: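 qHTS in CRE-bla HEK 293T cells: compound in DMSO, then 0.25 uM NKH477 (final), 3 h at 37 °C/5% CO2; beta-lactamase FRET read-out after 2 h substrate incubation.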

[18] = p53 small molecule agonists, cell-based qHTS assay with human liver microsomes (AID 1963577)
Procedure, shortened: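 Cells carrying a p53-responsive bla reporter were rested 5 h (37 C, 5% CO2) before compound transfer. Human liver microsomes plus NADPH, 0.5 mg/mL final apiece, supplied metabolism during the 16 h 37 C exposure.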

[19] = cAMP Responsive Elements (CRE) small molecule agonists, cell-based qHTS assay (AID 1963590)
Procedure, shortened: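 FRET-based beta-lactamase readout (LiveBLAzer B/G, 2 h RT) quantified CRE activation in HEK 293T CRE-bla cells after 3 h treatment with DMSO-dissolved compounds.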

Measured: Potency

Cc1cc(C)c(/C=C2\C(=O)Nc3ccccc32)[nH]1
active: [10] 21.3 µM
not listed: [15] | [16] | [17] | [18] | [19]
inactive: all other assays above

C[C@]12CCC(=O)C=C1[C@@H]1C[C@@H]1[C@H]1[C@@H]3[C@@H]4C[C@@H]4[C@@]4(CCC(=O)O4)[C@@]3(C)CC[C@@H]12
active: [11] 18.3 µM
not listed: [17] | [18] | [19]
inactive: all other assays above

CN1CCN(C(=O)C2CCCCC2)CC1
not listed: [18] | [19]
inactive: all other assays above

CCCCCCCCCCCCOCCOCCOCCOCCOCCOCCOCCOCCOCCO
active: [1] 29.8 µM | [11] 9.18 µM
not listed: [5] | [6] | [9] | [13] | [17] | [19]
inactive: all other assays above

CC(C)(COC(=O)c1ccccc1)COC(=O)c1ccccc1
not listed: [5] | [11] | [16] | [18]
inactive: all other assays above

CCn1ccc(NS(=O)(=O)c2ccc(N)cc2)nc1=O
not listed: [6] | [9] | [13] | [16] | [18]
inactive: all other assays above

CC(=O)c1ccc[nH]1
not listed: [7] | [11] | [12] | [13] | [17] | [18]
inactive: all other assays above

CC(C)C[C@H](NC(=O)CNC(=O)[C@H](Cc1ccc(O)cc1)NC(=O)[C@H](CO)NC(=O)[C@H](Cc1c[nH]c2ccccc12)NC(=O)[C@H](Cc1cnc[nH]1)NC(=O)[C@@H]1CCC(=O)N1)C(=O)N[C@@H](CCCN=C(N)N)C(=O)N1CCC[C@H]1C(=O)NCC(N)=O (stereo in doubt)
not listed: [9] | [10] | [11] | [12] | [18]
inactive: all other assays above

CC(C)=CC=O
not listed: [5] | [11] | [17] | [18]
inactive: all other assays above

Cc1ccc(-c2ncc(Cl)cc2-c2ccc(S(C)(=O)=O)cc2)cn1
not listed: [5] | [10] | [14] | [16] | [17] | [18] | [19]
inactive: all other assays above

CC(C)(N)C#N
not listed: [5] | [16] | [17] | [18]
inactive: all other assays above

C=CCOC(=O)COCCC(C)C
not listed: [5] | [9] | [16] | [18]
inactive: all other assays above

CCCCNCC
not listed: [5] | [16] | [18]
inactive: all other assays above
